Assay results from PubChem BioAssay AID504408 (Broad Institute, 2011).
The whole screen tested about 300,000 compounds, of which about 5,200 (1.7%) were called active. The sample as a whole holds a higher share of actives than the screen did. Values without a mark were called inactive.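 How the source made its calls: active means mean replicate activation of at least 50% with a set share of replicates each reaching 50%; inconclusive means only one of those two conditions met; inactive means mean below 50% and too few replicates reaching it.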

Assay: HSF-1 response element luciferase induction – NIH3T3-HGL cells, MG132 stress, luminescence, single point, primary screen (AID 504408);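 further: 0% = median of the neutral control wells and 100% = twice that signal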
Details: NIH3T3-HGL HSF-1 luciferase reporter, MG132, 8 h; at 9 µM; hits give high values; 100% = twice DMSO control signal

Row | Structure (SMILES) | activation
1 | O=C(c1ccncc1)N1CCN(S(=O)(=O)c2cc(C(F)(F)F)cc(C(F)(F)F)c2)CC1 | 4.51%
2 | COc1ccc(C2=NOC(Cn3nc(C(=O)NCc4ccc5c(c4)OCO5)cc3-c3ccccc3)C2)cc1 (centres undefined) | 7.07%
3 | Cc1ccc(OCC(=O)Nc2ccc(N3CCN(C(=O)c4ccco4)CC3)cc2)c(C)c1 | 67.8% (active)
4 | CC(C)NC(=S)N1CCN(C(c2ccccc2)c2ccccc2)CC1 | 13.7%
5 | CN(CC(=O)Nc1ccccc1Cl)C(=O)c1ccccc1SCC(=O)N1CCCC1 | 15.5%
6 | Cc1ccc(NNC(=O)c2c(F)cccc2Cl)cc1Cl | 0.438%
7 | Cc1c(C(=O)NCc2ccccc2)cnn1-c1ccccc1 | 2.05%
8 | C/C(=N\NC(=S)Nc1ccc(C)cc1)c1cc2ccccc2o1 | 7.68%
9 | Cc1ccc(C)c(-c2nnc(NC(=O)CS(=O)(=O)c3ccccc3)o2)c1 | -10.1%
10 | O=C(O)CC1=C(Nc2ccccc2)C(=O)N(c2ccccc2)C1c1ccc(Cl)cc1 (centres undefined) | 65.5% (active)
11 | CCOc1ccc(NC(=S)N2CCC(N(C)CC3CCCO3)CC2)cc1 (centres undefined) | -6.15%
12 | O=C(Oc1ccc(-c2nnco2)cc1)c1ccc(F)c(S(=O)(=O)N2CCOCC2)c1 | 12.4%
13 | COc1ccc(S(=O)(=O)Nc2ccc3oc(C)c(C(C)=O)c3c2)cc1 | -13%
14 | c1ccc2[nH]c(-c3nc4ccccc4[nH]3)nc2c1 | 77.8% (active)
15 | Cc1ccc(-c2cn3cc([N+](=O)[O-])ccc3n2)cc1 | 29.6%
16 | Cc1cccc(NC(=O)CSc2nc3[nH]ncc3c(=O)[nH]2)c1 | 7.39%
17 | COc1cc(/C=N/O)ccc1OCc1ccc([N+](=O)[O-])cc1 | 118% (active)
18 | O=C(Nc1ccc(Br)cn1)c1ccc([N+](=O)[O-])o1 | 131% (active)
19 | CCc1nnc(NS(=O)(=O)c2ccc(NC(=O)c3cccc(OC(F)(F)C(F)F)c3)cc2)s1 | -15.3%
20 | COc1ccccc1C(=O)Nc1ccc(NC(=O)c2ccco2)c(C)c1 | -0.874%
21 | CCCCOc1ccc(CSC(=N)N)cc1[N+](=O)[O-] | -29.6%
22 | Cc1csc(NC(=O)c2ccc(C)s2)n1 | -3.76%

Row | Structure (SMILES) | activation
23 | CCOC(=O)c1c(-c2ccc(C)cc2)csc1/N=C(\C)C1=C(O)c2ccccc2C1=O | 9.57%
24 | Cc1ccc2nc(SCC(=O)N3CCN(c4ccccc4)CC3)nc(=O)n2c1 | -13.7%
25 | COc1ccc(C2CC(c3cccs3)=NN2c2ccc(F)cc2)cc1OC (centres undefined) | 22.9%
26 | CCn1c(COc2ccc(OC)cc2)nnc1SCC(=O)Nc1cc(OC)ccc1OC | 19.9%
27 | Cc1cccc([C@@H]2[C@@H]3C(=O)N(Cc4ccccc4)C(=O)[C@@H]3[C@]3(Cc4ccc(Cl)cc4)C(=O)N(c4cccc(Cl)c4)C(=O)N23)c1 | 13.8%
28 | COc1cc(-c2nnc(NC(=O)C3=COCCO3)o2)cc(OC)c1OC | -3.05%
29 | CCCCn1c(N)c(N(CCOC)C(=O)COc2c(C)cccc2C)c(=O)[nH]c1=O | -3.47%
30 | CNc1nc(-c2ccccc2)cc(-c2ccccc2)n1 | 74.1% (active)
31 | COc1ccc(NC(=O)CN(C)C(=O)/C=C/c2cn(Cc3ccccc3)nc2-c2cccnc2)cc1 | 1.78%
32 | CCOC(=O)CNC(=O)CSc1nnc(COc2ccc(Cl)cc2)n1CC | 52.7% (active)
33 | O=C(COC(=O)Cc1ccccc1F)NNC(=O)c1ccc(Cl)cc1 | -9.93%
34 | COc1ccc(-c2csc3ncnc(N4CCN(S(=O)(=O)c5cccc(F)c5)CC4)c23)cc1 | 2.84%
35 | Cn1c(=S)sc2ccc3ccccc3c21 | -1.53%
36 | O=C(O)C(c1ccccc1)N1C(=O)/C(=C\c2ccc(-c3cccc(Cl)c3)o2)SC1=S (centres undefined) | -2.76%
37 | CCOC(=O)C1=C(c2ccccc2)NC(=O)NC1c1cc(OCC)c(O)c([N+](=O)[O-])c1 (centres undefined) | 29.6%
38 | COc1cc(/C=N\Nc2ccc([N+](=O)[O-])cn2)ccc1OCC(=O)O | 0.194%
39 | CCc1c(C)sc(NC(=O)c2ccc(Br)o2)c1C(=O)OC | 64.8% (active)
40 | COc1ccc(Cl)cc1C=CC=NNC(=O)c1ccncc1 | 5.04%
41 | COc1cccc(N(CC(=O)N2CCc3ccccc3C2)S(C)(=O)=O)c1 | 69.4% (active)
42 | COc1ccccc1N1N=C(c2cccs2)CC1c1ccccc1 (centres undefined) | 9.62%
43 | COc1ccc(S(=O)(=O)N2CCOC23CCN(S(=O)(=O)c2ccc([N+](=O)[O-])cc2)CC3)cc1 | 0.627%
44 | COc1ccccc1NS(=O)(=O)c1ccc(C)c(C(=O)NCC(c2ccco2)N(C)C)c1 (centres undefined) | -1.37%

Row | Structure (SMILES) | activation
45 | Nc1c(C(=O)Nc2ccc3c(c2)OCCO3)nnn1Cc1ccccc1 | 43.5%
46 | Brc1ccc2nc(N3CCCC3)sc2c1 | 68.3% (active)
47 | O=[N+]([O-])c1ccccc1S(=O)(=O)Nc1cccc2cccnc12 | 144% (active)
48 | CC(C)C(=O)OCC(=O)Nc1ccc2c(c1)CCC2 | 41.4%
49 | CCc1nnc(NC(=O)/C=C/c2ccc(C)o2)s1 | 3.89%
50 | O=C(c1ccc(F)c(S(=O)(=O)N2CCOCC2)c1)N(CCc1ccccc1)Cc1ccccc1 | 6.07%
51 | Cc1cc(O)c(Sc2ccccc2)c(=O)o1 | -2.42%
52 | CCC(c1nnnn1Cc1ccccc1)N(Cc1cc2cc(OC)ccc2[nH]c1=O)CC1CCCO1 (centres undefined) | 17.4%
53 | COc1cc(OC)nc(S(C)(=O)=O)n1 | -10.3%
54 | COc1cccc(N2CC(NS(=O)(=O)c3cccs3)CC2=O)c1 (centres undefined) | 2.81%
55 | CCC(C)c1ccccc1N1CC(C(=O)N2CCN(S(=O)(=O)c3ccc(F)cc3)CC2)CC1=O (centres undefined) | 7.61%
56 | Cc1cccc(Oc2c([N+](=O)[O-])c(=O)n(C)c3ccccc23)c1 | 110% (active)
57 | O=C(NNc1ncnc2c1cnn2-c1ccccc1)c1ccco1 | 13.2%
58 | Cc1ccc2nc(SCC(=O)NC3CCCC3)[nH]c2c1 | 7.63%
59 | CCCc1cc(-c2nc(-c3ccc(C)cc3)cs2)ccn1 | 7.82%
60 | COc1ccc(-c2cc(C(F)(F)F)nc(SCC(=O)Nc3ccc4c(c3)OCO4)n2)cc1OC | 12.6%
61 | O=S(=O)(Nc1ccc(O)c2ccccc12)c1ccc(OC(F)(F)F)cc1 | -68.7%
62 | COc1ccc(-c2cc(C(=O)N(C)CC(=O)Nc3ccccc3Cl)c3ccccc3n2)cc1OC | -23.1%
63 | O=C(Nc1cccc([N+](=O)[O-])c1)Nc1ccc(Cl)cn1 | -5.81%
64 | CCN1C(=O)[C@H]2[C@@H](c3ccc(-c4ccc(OC)cc4)cc3)N[C@@](Cc3ccccc3)(C(=O)OC)[C@H]2C1=O | 22.5%
